# Experimental data as given in the supplement of paper PMC4466140.
# B1: unnamed (peptide)
# chain: DFTLPPPPPPPGLDE
# B2: unnamed (peptide)
# chain: DKSRPPRPPPKPLHL
# Key:
# Assay in all cases: SPOT peptide array binding signal intensity (averaged, normalized) (arbitrary units (background-subtracted, floor 0; scale differs between SH3 domains)); higher = stronger binding of the SH3 domain to the peptide
# [1] = molecular target: AgAbp1
# Procedure, shortened: (§1)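 Four yeast species supplied the SH3 domains, which were expressed as GST fusions in E. coli BL21(DE3) and purified on glutathione Sepharose. Incubation with cellulose membranes carrying synthetic 15-mer peptides, cysteines exchanged for serines, ran overnight at 4°C at 10 μg/ml in TBS-based blocking buffer. Binding signal is reported as normalized, background-subtracted spot intensity averaged over replicates, in arbitrary units not shared between domains.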
# [2] = molecular target: AgBbc1
# Procedure, shortened: as §1
# [3] = molecular target: AgBem1-D1
# Procedure, shortened: as §1
# [4] = molecular target: AgBzz1-D1
# Procedure, shortened: as §1
# [5] = molecular target: AgBzz1-D2
# Procedure, shortened: as §1
# [6] = molecular target: AgCyk3
# Procedure, shortened: as §1
# [7] = molecular target: AgFus1
# Procedure, shortened: as §1
# [8] = molecular target: AgHof1
# Procedure, shortened: as §1
# [9] = molecular target: AgHse1
# Procedure, shortened: as §1
# [10] = molecular target: AgLsb1
# Procedure, shortened: as §1
# [11] = molecular target: AgLsb4
# Procedure, shortened: as §1
# [12] = molecular target: AgMyo5
# Procedure, shortened: as §1
# [13] = molecular target: AgNbp2
# Procedure, shortened: as §1
# [14] = molecular target: AgRvs167
# Procedure, shortened: as §1
# [15] = molecular target: AgSho1
# Procedure, shortened: as §1
# [16] = molecular target: AgSla1-D1-D2
# Procedure, shortened: as §1
# [17] = molecular target: AgSla1-D3
# Procedure, shortened: as §1
# [18] = molecular target: CaAbp1-D1
# Procedure, shortened: as §1
# [19] = molecular target: CaAbp1-D2
# Procedure, shortened: as §1
# [20] = molecular target: CaBbc1
# Procedure, shortened: as §1
# [21] = molecular target: CaBem1-D1
# Procedure, shortened: as §1
# [22] = molecular target: CaBzz1-D1
# Procedure, shortened: as §1
# [23] = molecular target: CaBzz1-D2
# Procedure, shortened: as §1
# [24] = molecular target: CaCyk3
# Procedure, shortened: as §1
# [25] = molecular target: CaFus1
# Procedure, shortened: as §1
# [26] = molecular target: CaHof1
# Procedure, shortened: as §1
# [27] = molecular target: CaHse1
# Procedure, shortened: as §1
# [28] = molecular target: CaLsb1
# Procedure, shortened: as §1
# [29] = molecular target: CaLsb4
# Procedure, shortened: as §1
# [30] = molecular target: CaMyo5
# Procedure, shortened: as §1
# [31] = molecular target: CaNbp2
# Procedure, shortened: as §1
# [32] = molecular target: CaRvs167
# Procedure, shortened: as §1
# [33] = molecular target: CaRvs167-3
# Procedure, shortened: as §1
# [34] = molecular target: CaSho1
# Procedure, shortened: as §1
# [35] = molecular target: CaSla1-D1-D2
# Procedure, shortened: as §1
# [36] = molecular target: CaSla1-D3
# Procedure, shortened: as §1
# [37] = molecular target: ScAbp1
# Procedure, shortened: as §1
# [38] = molecular target: ScBbc1
# Procedure, shortened: as §1
# [39] = molecular target: ScBem1-D1
# Procedure, shortened: as §1
# [40] = molecular target: ScBzz1-D1
# Procedure, shortened: as §1
# [41] = molecular target: ScBzz1-D2
# Procedure, shortened: as §1
# [42] = molecular target: ScCyk3
# Procedure, shortened: as §1
# [43] = molecular target: ScFus1
# Procedure, shortened: as §1
# [44] = molecular target: ScHof1
# Procedure, shortened: as §1
# [45] = molecular target: ScHse1
# Procedure, shortened: as §1
# [46] = molecular target: ScLsb1
# Procedure, shortened: as §1
# [47] = molecular target: ScLsb2
# Procedure, shortened: as §1
# [48] = molecular target: ScLsb3
# Procedure, shortened: as §1
# [49] = molecular target: ScLsb4
# Procedure, shortened: as §1
# [50] = molecular target: ScMyo3
# Procedure, shortened: as §1
# [51] = molecular target: ScMyo5
# Procedure, shortened: as §1
# [52] = molecular target: ScNbp2
# Procedure, shortened: as §1
# [53] = molecular target: ScPex13
# Procedure, shortened: as §1
# [54] = molecular target: ScRvs167
# Procedure, shortened: as §1
# [55] = molecular target: ScSho1
# Procedure, shortened: as §1
# [56] = molecular target: ScSla1-D1-D2
# Procedure, shortened: as §1
# [57] = molecular target: ScSla1-D3
# Procedure, shortened: as §1
# [58] = molecular target: SpAbp1-D1
# Procedure, shortened: as §1
# [59] = molecular target: SpBbc1
# Procedure, shortened: as §1
# [60] = molecular target: SpBzz1-D1
# Procedure, shortened: as §1
# [61] = molecular target: SpBzz1-D2
# Procedure, shortened: as §1
# [62] = molecular target: SpCyk3
# Procedure, shortened: as §1
# [63] = molecular target: SpHof1
# Procedure, shortened: as §1
# [64] = molecular target: SpHof1-2
# Procedure, shortened: as §1
# [65] = molecular target: SpHof1-3
# Procedure, shortened: as §1
# [66] = molecular target: SpHse1
# Procedure, shortened: as §1
# [67] = molecular target: SpLsb1
# Procedure, shortened: as §1
# [68] = molecular target: SpLsb4
# Procedure, shortened: as §1
# [69] = molecular target: SpMyo1
# Procedure, shortened: as §1
# [70] = molecular target: SpNbp2
# Procedure, shortened: as §1
# [71] = molecular target: SpPex13
# Procedure, shortened: as §1
# [72] = molecular target: SpRvs167
# Procedure, shortened: as §1
# [73] = molecular target: SpSla1-D1-D2
# Procedure, shortened: as §1
# [74] = molecular target: SpSla1-D3
# Procedure, shortened: as §1
binder,measurement,setting,value
B1,SPOT peptide array binding signal intensity,[1],5
same,SPOT peptide array binding signal intensity,[2],≤ 0
same,SPOT peptide array binding signal intensity,[3],≤ 0
same,SPOT peptide array binding signal intensity,[4],≤ 0
same,SPOT peptide array binding signal intensity,[5],≤ 0
same,SPOT peptide array binding signal intensity,[6],≤ 0
same,SPOT peptide array binding signal intensity,[7],≤ 0
same,SPOT peptide array binding signal intensity,[8],57.5
same,SPOT peptide array binding signal intensity,[9],≤ 0
same,SPOT peptide array binding signal intensity,[10],2
same,SPOT peptide array binding signal intensity,[11],≤ 0
same,SPOT peptide array binding signal intensity,[12],1550
same,SPOT peptide array binding signal intensity,[13],32.5
same,SPOT peptide array binding signal intensity,[14],1.67
same,SPOT peptide array binding signal intensity,[15],2
same,SPOT peptide array binding signal intensity,[16],1
same,SPOT peptide array binding signal intensity,[17],0.5
same,SPOT peptide array binding signal intensity,[18],≤ 0
same,SPOT peptide array binding signal intensity,[19],≤ 0
same,SPOT peptide array binding signal intensity,[20],≤ 0
same,SPOT peptide array binding signal intensity,[21],0.5
same,SPOT peptide array binding signal intensity,[22],136
same,SPOT peptide array binding signal intensity,[23],5.5
same,SPOT peptide array binding signal intensity,[24],≤ 0
same,SPOT peptide array binding signal intensity,[25],≤ 0
same,SPOT peptide array binding signal intensity,[26],≤ 0
same,SPOT peptide array binding signal intensity,[27],≤ 0
same,SPOT peptide array binding signal intensity,[28],0.5
same,SPOT peptide array binding signal intensity,[29],≤ 0
same,SPOT peptide array binding signal intensity,[30],8
same,SPOT peptide array binding signal intensity,[31],20
same,SPOT peptide array binding signal intensity,[32],≤ 0
same,SPOT peptide array binding signal intensity,[33],≤ 0
same,SPOT peptide array binding signal intensity,[34],≤ 0
same,SPOT peptide array binding signal intensity,[35],≤ 0
same,SPOT peptide array binding signal intensity,[36],≤ 0
same,SPOT peptide array binding signal intensity,[37],≤ 0
same,SPOT peptide array binding signal intensity,[38],≤ 0
same,SPOT peptide array binding signal intensity,[39],≤ 0
same,SPOT peptide array binding signal intensity,[40],≤ 0
same,SPOT peptide array binding signal intensity,[41],1
same,SPOT peptide array binding signal intensity,[42],0.5
same,SPOT peptide array binding signal intensity,[43],3
same,SPOT peptide array binding signal intensity,[44],14.8
same,SPOT peptide array binding signal intensity,[45],≤ 0
same,SPOT peptide array binding signal intensity,[46],≤ 0
same,SPOT peptide array binding signal intensity,[47],3.5
same,SPOT peptide array binding signal intensity,[48],≤ 0
same,SPOT peptide array binding signal intensity,[49],≤ 0
same,SPOT peptide array binding signal intensity,[50],2030
same,SPOT peptide array binding signal intensity,[51],1990
same,SPOT peptide array binding signal intensity,[52],18
same,SPOT peptide array binding signal intensity,[53],≤ 0
same,SPOT peptide array binding signal intensity,[54],3.33
same,SPOT peptide array binding signal intensity,[55],≤ 0
same,SPOT peptide array binding signal intensity,[56],≤ 0
same,SPOT peptide array binding signal intensity,[57],≤ 0
same,SPOT peptide array binding signal intensity,[58],≤ 0
same,SPOT peptide array binding signal intensity,[59],≤ 0
same,SPOT peptide array binding signal intensity,[60],1300
same,SPOT peptide array binding signal intensity,[61],2.5
same,SPOT peptide array binding signal intensity,[62],≤ 0
same,SPOT peptide array binding signal intensity,[63],2
same,SPOT peptide array binding signal intensity,[64],2.5
same,SPOT peptide array binding signal intensity,[65],1.5
same,SPOT peptide array binding signal intensity,[66],≤ 0
same,SPOT peptide array binding signal intensity,[67],≤ 0
same,SPOT peptide array binding signal intensity,[68],≤ 0
same,SPOT peptide array binding signal intensity,[69],1210
same,SPOT peptide array binding signal intensity,[70],9
same,SPOT peptide array binding signal intensity,[71],≤ 0
same,SPOT peptide array binding signal intensity,[72],≤ 0
same,SPOT peptide array binding signal intensity,[73],≤ 0
same,SPOT peptide array binding signal intensity,[74],≤ 0
B2,SPOT peptide array binding signal intensity,[61],1.5
same,SPOT peptide array binding signal intensity,[62],1
same,SPOT peptide array binding signal intensity,[63],≤ 0
same,SPOT peptide array binding signal intensity,[64],≤ 0
same,SPOT peptide array binding signal intensity,[65],90.8
same,SPOT peptide array binding signal intensity,[66],16.8
same,SPOT peptide array binding signal intensity,[67],362
same,SPOT peptide array binding signal intensity,[68],746
same,SPOT peptide array binding signal intensity,[69],466
same,SPOT peptide array binding signal intensity,[70],≤ 0
same,SPOT peptide array binding signal intensity,[71],≤ 0
same,SPOT peptide array binding signal intensity,[72],276
same,SPOT peptide array binding signal intensity,[73],≤ 0
same,SPOT peptide array binding signal intensity,[74],≤ 0
